The entries come from a sample that favours hits as a whole.
VCAM1 pot: potentiators of TNFa-induced VCAM1 expression, primary screen, imaging, HUVEC, TNFa stimulus, immunofluorescence; HUVEC TNFa-stimulated VCAM-1 immunofluorescence, high-content imaging; scaled per plate to unstimulated/TNFa-only wells; activation, % at 2 µM; 93,000 tested, 0.19% active; AID 808, 2007;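 active means activation above the screen mean plus 3 SD, with well images confirming the hit on visual review, cut at about 28% in these data, passing the limit was not always enough; inconclusive means activation above that limit but images do not confirm it; inactive means activation not above that limit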;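 further: signal is the number of cytoplasmic VCAM-1 stained grains per positive cell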
VCAM1 pot conf: potentiators of TNFa-induced VCAM1 expression, confirmation, imaging, HUVEC, triplicate retest | HUVEC TNFa-stimulated VCAM-1 immunofluorescence imaging | AID 1034, 2008 | shares compounds with VCAM1 pot | 230 tested, under 10 active | activation, % at 2 µM;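 active means activation above 30% in triplicate retests at 2 µM, then confirmed by visual review of the well images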
Hits are given with their value; n = inactive; u = inconclusive.

SMILES | VCAM1 pot | others
COc1ccc(CCC(=O)NCCc2cn3c(C)csc3n2)cc1 | n
COCCn1c(SCC(=O)Nc2nnc(C)s2)nnc1-c1c[nH]c2ccccc12 | n
CCCCP(=O)(CCCC)Cc1ccccc1O | n
O=C(Cn1c(=O)oc2ccccc21)NCc1ccco1 | n
CCCC(C(=O)NC1CCCC1)N(CCCN1CCOCC1)C(=O)c1snc(C(N)=O)c1N (stereo not given) | n
CN1CCN(S(=O)(=O)c2ccc(Sc3nnc(-c4cccs4)n3-c3ccccc3)nc2)CC1 | 58.7 | VCAM1 pot conf=n
CCOC(=O)C1=C(c2ccccc2)OC(N)=C(C#N)C1c1ccco1 (stereo not given) | n
Cn1c(=O)[nH]c2sc3c(c2c1=O)CC(C)(C)OC3 | n
COC(=O)c1sc(=S)n(-c2cccc(Cl)c2)c1N | n
CCOC(=O)/C(=C\c1ccccc1)C(=O)c1cc(C(C)=O)c(Nc2ccccc2)s1 | 67.6 | VCAM1 pot conf=n
O=S(=O)(Nc1ccc(-n2cccc2)cc1)c1ccccc1 | n
CCOC(=O)Nc1ccc2c(c1)OCO2 | n
O=C(CNC(=O)c1ccco1)OCc1ccc(Cl)cc1 | n
CCOc1ccc(OCC)c(S(=O)(=O)N2CCCCC2C)c1 (stereo not given) | n
Cc1ccc(C(C)C)c(OC(=O)/C=C/c2ccccc2)c1 | n
O=C(CN1C(=O)NC2(CCCCCCC2)C1=O)NCc1ccc2c(c1)OCO2 | 51.2 | VCAM1 pot conf=n
COC(=O)c1nn(-c2cccc(C(F)(F)F)c2)c(=O)cc1Sc1ccccn1 | n
O=C(Nc1cnn(Cc2ccc(Cl)c(Cl)c2)c1)C12CC3CC(CC(C3)C1)C2 | n
O=C(CCCCCN1C(=O)c2ccccc2C1=O)Nc1nccs1 | n
COc1ccc2c(c1OC)C(=O)OC2CC(=O)c1ccc2c(c1)OCO2 (stereo not given) | n
Nc1cc(-c2ccccc2)nn1Cc1ccc(Cl)cc1 | n
COc1ccc2c(c1OC)C(=O)OC2Nc1ccccn1 (stereo not given) | 53.6 | VCAM1 pot conf=n
O=C(COc1ccc2ccccc2c1)N1CCN(c2ccccc2O)CC1 | n
Cc1ccc(OCCSc2nnc(-c3cccs3)n2C)cc1 | n
CCC(C)NC(=O)C1CCN(S(=O)(=O)CC)CC1 (stereo not given) | n
SMILES | VCAM1 pot | others
O=C(O)c1ccc(NC(CSCc2cccc(F)c2)C(=O)O)c([N+](=O)[O-])c1 (stereo not given) | n
COc1cc2[nH]c(=O)n(CCCCCC(=O)N3CC=C(c4ccccc4)CC3)c(=O)c2cc1OC | n
CCC1CCCCN1C(=O)CSc1nnc(-c2ccc3c(c2)OCCO3)o1 (stereo not given) | n
CC1CCC2(CC1)N=C(N)Nc1nc3ccccc3n12 (stereo not given) | n
O=C(NC1CCCc2ccccc21)c1cncc(Br)c1 (stereo not given) | n
C=CCn1c(SC(C)C(=O)NC2(C#N)CCCCC2)nnc1-c1ccc(OC)cc1 (stereo not given) | n
COC(=O)c1ccc(COc2ccc(-c3nn[nH]n3)cc2)cc1 | n
Cc1cc(C)cc(C(=O)N2CCC(C(N)=O)CC2)c1 | n
CCCCCOP(=O)(OCCCCC)C1(NS(=O)(=O)c2ccccc2)C=CC(=O)c2ccccc21 (stereo not given) | n
O=C(COc1ccccc1)Nc1ccc(OC(F)(F)C(F)F)c(NC(=O)COc2ccccc2)c1 | n
CC1CCCCC1NC(=O)c1ccc2c(c1)[nH]c(=O)n2C1CCCC1 (stereo not given) | n
O=C(c1ccc(-c2ccccc2)cc1)N1CCN(c2ncccn2)CC1 | u | VCAM1 pot conf=n
O=C(O)c1ccccc1C(=O)N1CC=C(c2ccccc2)CC1 | n
COc1ccccc1OCC(=O)Nc1ccc(C(N)=O)cc1 | 50.7 | VCAM1 pot conf=n
Cc1c2cccn2cc[n+]1C | n
COc1ccc(-c2nc(-c3cccc(C)c3)no2)cc1OC | 54 | VCAM1 pot conf=n
COc1cc2cc(Br)cc(Br)c2nc1C | n
C=CCNc1oc(-c2ccc(OC)cc2)nc1C#N | 45 | VCAM1 pot conf=n
COc1ccc2c(C)cc(SCC(=O)N3CCOCC3)nc2c1 | u | VCAM1 pot conf=n
Cc1ccc(N(CC(=O)NCc2ccc3c(c2)OCO3)S(C)(=O)=O)cc1 | n
CN(CC(=O)NCc1ccncc1)S(=O)(=O)c1ccc(F)cc1 | n
CCN(CC)S(=O)(=O)c1ccc(NC(=O)C(C)N(c2ccccc2)S(C)(=O)=O)cc1 (stereo not given) | n
CCOc1ccc(-c2nc(C#N)c(NCC(C)C)o2)cc1 | n
O=c1cc(-c2ccccc2)nc2nc(CCc3ccccc3)[nH]n12 | 47.7 | VCAM1 pot conf=n
O=C(CCc1ccccc1)Nc1ccc(N2CCOCC2)c(Cl)c1 | n
O=C1OCC(CO)(CO)N=C1NNc1ccccc1Cl | n
CCn1cc([N+](=O)[O-])c(C(=O)N2N=C3/C(=C/c4cccs4)CCCC3C2c2cccs2)n1 (stereo not given) | n
CCCOC(=O)CSC1=C(C#N)C(c2ccccc2OC)C(C#N)C(=O)N1 (stereo not given) | n
CCSc1nc(O)c(Cc2ccccc2)c(=O)[nH]1 | n
COc1ccc(C)cc1NC(=O)COC(=O)C1CC1 | 56 | VCAM1 pot conf=n

Screens deposited in PubChem by Columbia University Molecular Screening Center.
